In the library only some 7.3% were active in any assay of this set; here they are far more common.
Luc counter – Kinase-Glo luciferase inhibition (counter-screen) | Kinase-Glo luciferase, ATP luminescence, 8 min | Potency, µM (doses to about 38.3 µM), for the others: top-dose activity change, negative = inhibition, usual class: inhibitors | hit rate 0.28% among 200,000 | AID 1379; further: on the % scale 0 is the no-effect control and ±100 the full control effect; nearly all actives have a fitted effect of over 60% in size
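Substrate mix (final 50 mM imidazole pH 7.2, 50 mM KCl, 7 mM MgCl2, 10 uM ATP, 0.01% Tween 20, 0.05% BSA) plus pin-tool compound, then Kinase-Glo detection mix; 8 min ambient, luminescence read.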
NPC1 promoter act – activates the NPC1 promoter. Potency, µM (highest dose often 9.22 µM), for inactives: at the highest dose activation, usual class: activators. hit rate 2.4% among 320,000. AID 485313. Huh7 NPC1 promoter luciferase reporter, 24 h; further: % of control where 0% means no effect; nearly all actives have a fitted effect of over 60% in size
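Quantitative HTS used a cell-based reporter: Huh7 cells stably bearing the NPC1 promoter upstream of luciferase were treated with compounds for 24 h, and promoter activation was read as luminescence.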
ELG1 genotox – induces genotoxicity in HEK293T cells with luciferase-tagged ELG1; HEK293T ELG1-luciferase reporter, luminescence, 16 h; hit rate 1.3% among 330,000; Potency, µM (titrated, usually from 46 µM), for the others: at the top dose activity change, positive = activation, actives largely listed as activators; AID 504466; further: % of control where 0% means no effect; nearly all actives have a fitted effect of over 60% in size
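HEK293T cells expressing luciferase-tagged ELG1 were treated with compound or DMSO for 16 hr at 37°C. Luciferase activity was then read after 30 min with ONE-Glo at room temperature; rising signal flags genetic stress.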
SMN2 splice up – increases expression of the SMN2 splice variant. hit rate 2.8% among 210,000. HEK293 SMN2-luciferase splicing reporter, luminescence, 30-36 h. Potency, µM (highest dose often 46.1 µM), for inactives: top-dose activity change, positive = activation, usual class: activators; further: % of control where 0% means no effect; nearly all actives have a fitted effect of over 55% in size
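HEK293 cells carry an SMN2 minigene-luciferase reporter in which exon 7 inclusion puts luciferase in frame. Cells were seeded at 2000 cells/well, attached for 10-12 hours, then exposed to compounds for 30-36 hours at 37C before ONE-Glo luminescence.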
FLuc counter – inhibits or activates purified firefly luciferase, miR-21 counter-screen; purified FLuc, Km substrates, luminescence inhibition; Potency, µM (doses to about 57.5 µM), without a hit: at the highest dose activity change, negative = inhibition, most hits filed as inhibitors; hit rate 6.9% among 360,000;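 further: plate controls were vehicle for no effect and reference inhibitor for full effect; nearly all actives have a fitted effect of over 55% in size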
Target sequence (P08659 whole entry, looked up): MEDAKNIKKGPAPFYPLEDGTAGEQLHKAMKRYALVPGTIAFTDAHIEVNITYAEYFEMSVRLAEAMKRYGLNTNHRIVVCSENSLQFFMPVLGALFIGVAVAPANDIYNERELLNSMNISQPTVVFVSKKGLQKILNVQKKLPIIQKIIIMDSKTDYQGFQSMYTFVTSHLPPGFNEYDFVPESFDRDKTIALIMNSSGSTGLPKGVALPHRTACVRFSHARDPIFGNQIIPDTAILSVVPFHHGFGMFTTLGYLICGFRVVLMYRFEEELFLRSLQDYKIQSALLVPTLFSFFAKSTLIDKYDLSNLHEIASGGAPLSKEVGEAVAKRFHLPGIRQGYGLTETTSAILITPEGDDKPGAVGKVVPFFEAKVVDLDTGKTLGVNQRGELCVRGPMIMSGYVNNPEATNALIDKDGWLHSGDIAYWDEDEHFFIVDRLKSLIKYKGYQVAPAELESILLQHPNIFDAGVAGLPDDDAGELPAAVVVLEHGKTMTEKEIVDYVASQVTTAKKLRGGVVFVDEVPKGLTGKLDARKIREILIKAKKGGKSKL
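Purified P. pyralis luciferase, 10 nM final, with Km-level 10 uM D-luciferin and 10 uM ATP in 50 mM Tris acetate pH 7.5, 10 mM Mg acetate, 0.01% Tween-20, 0.05% BSA; 6-point qHTS titration about 60 µM downward; luminescence read.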
Rab9 prom act – Rab9 promoter activation | hit rate 2.8% among 320,000 | Potency, µM (series often up to 9.22 µM), for the others: top-dose activation, negative = inhibition, hits mostly activators | Huh7 Rab9 promoter-luciferase reporter, luminescence, 24 h; further: % of control where 0% means no effect; nearly all actives have a fitted effect of over 60% in size
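Cells were plated at 1500 per well in reduced-serum medium with 10% FBS and left 2 h. Compound in DMSO was then added for 24 h at 37 °C. Reporter signal was read by luminescence after 10 min with luciferase detection reagent.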
* hit, by the source's call; ? = inconclusive; / = no result shown; [ ] = remark or other dose. The call rests on the fitted dose curve; in most records, active means well fitted curve in the direction sought with a large enough effect; inconclusive means small, poorly fitted or top-dose-only effect, or another doubt; inactive means no such curve, though single readings can be large; an effect the other way counts as inactive or inconclusive. Potency means the concentration at half of the fitted maximal effect.

SMILES	Luc counter	NPC1 promoter act	ELG1 genotox	SMN2 splice up	FLuc counter	Rab9 prom act
COc1ccc(/C=C2\N=C(c3c(-c4ccccc4)noc3C)OC2=O)cc1OC	-3%	-3%	2%	0%	0%	1%
O=C(NC(c1cccnc1)C(F)(F)F)c1cc(COc2ccc3c(c2)CCCC3)on1 (stereo unspecified)	/	-3%	12%	/	15µM*	6%
CN(C)c1ccc(/C=N/Nc2ccc(-n3ccnc3)nn2)cc1	-4%	-2%	-2%	?	-14%	-1%
COc1ccc(CNC(=O)C2C3C=CC4(CN(Cc5cccnc5)C(=O)C24)O3)cc1 (stereo unspecified)	1%	-6%	1%	-19%	4%	-1%
COc1cccc(OC)c1C(=O)Nc1ccc2c(c1)CCCN2S(=O)(=O)c1ccc(C)cc1	/	-2%	-5%	/	1%	-2%
Cc1cc(C(=O)Nc2cccc(NC(=O)c3ccco3)c2)ccc1[N+](=O)[O-]	/	-3%	-10%	/	19µM*	0%
COc1cccc(C(C(=O)NC2CCCC2)N(C(=O)c2ccco2)c2ccccc2F)c1OC (stereo unspecified)	/	-4%	0%	/	4%	4%
CC(C)c1ccc(OCc2ccc(C(=O)N3CCCC3)o2)cc1	/	?	?	/	17µM*	2µM*
CC1CCN(c2ncnc3c2cnn3-c2ccc(F)cc2)CC1	/	/	/	/	3µM*	/
O=C(Nc1ccc2nc(-c3ccco3)c(-c3ccco3)nc2c1)NC1CC1	-2%	18%	0%	-19%	6µM*	28%
Cc1ccc(OCC(=O)O)c(-n2nc3ccccc3n2)c1	5%	-3%	0%	-4%	2%	2%
Cc1ccc(-c2c(C)sc(=NC(=O)c3ccco3)n2C)cc1	-10%	1.6µM*	17%	?	0.95µM*	2.5µM*
CCc1ccccc1NC(=O)c1nc(-c2ccncc2)no1	/	/	/	/	-7%	/
CC(=O)c1ccc(NC(=O)c2cnn(-c3cccc(F)c3)c2-n2cccc2)cc1	/	/	/	/	-13%	/
O=C(Nc1cccc(C(=O)N2CCOCC2)c1)c1cncc(Br)c1	8%	/	/	2%	5%	/
c1ccc2[nH]c(CN3CCCCCC3)nc2c1	1%	2%	10%	-3%	1%	3%
COn1c(-c2ccc(Cl)cc2)nc2ncccc21	/	?	?	/	21µM*	?
Cc1ccc(-n2ncc(C(=O)NCC3CCN(C4CCCC4)C3)c2C2CCN(C(=O)OC(C)(C)C)CC2)cc1C (stereo unspecified)	/	-3%	0%[9.26 µM]	/	-1%	-4%
CN1/C(=C/c2cc[n+](C)c3ccccc23)C=Cc2ccccc21	?	-43%	-21%	-90%	13µM*	-39%
COc1cccc2cc(C(=O)OC(C)C(=O)c3ccc(C)cc3)c(=O)oc12 (stereo unspecified)	/	0%	4%	/	4%	18%
CC1=N/C(=C\c2ccc(OC(C)C)cc2)C(=O)N1c1ccc(C(=O)O)cc1	0%	0%	6%	-9%	12µM*	-4%
O=c1[nH][nH]c(-c2ccccc2O)c1C(C[N+](=O)[O-])c1cccc(Cl)c1 (stereo unspecified)	-7%	0%	14%	-8%	3%	-4%
Cc1ccc(/C=C/C(=O)NCc2cccs2)c(C)c1	5%	?	?	/	6.7µM*	2.8µM*
Cc1ccc(-c2cc(C(=O)Oc3ccccc3)c3cc(C)ccc3n2)cc1	/	/	/	0%	21µM*	/
CC(C)(C)NC(=O)CSc1nc2ccc(NC(=O)CSc3nnc(N)s3)cc2s1	-2%	-5%	-1%	-24%	12µM*	-3%
Clc1ccccc1CSc1ncn(-c2ccccc2)n1	-3%	3.5µM*	?	22µM*	7.6µM*	?
NC(=O)CC(NC(=O)c1ccccc1)c1ccc(NCCN2CCOCC2)c([N+](=O)[O-])c1 (stereo unspecified)	/	3%	2%	/	0%	0%
COCC(C)N=C1NN=C(c2ccc(NC(C)=O)cc2)CS1 (stereo unspecified)	-1%	26%	14%	?	?	?
